Shown are actives, neighbours in structure and some others; about 1.1% of the full set was active somewhere.
NTR1 agonist – agonists of human NTR1, primary screen, imaging, U2OS cells, beta-arrestin-GFP, high content. Neurotensin receptor type 1 (Homo sapiens), P30989. NTR1-U2OS beta-arrestin-GFP spot imaging, agonist mode. activation, % at 20 µM. 0.17% of 330,000 active. AID 493036, 2011;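 active = activation at or above 40% of the spot to cytoplasm intensity ratio, with at least 20 cells analyzed; inconclusive = wells under 20 cells, flagged as cytotoxic or low count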;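 also: 0% = DMSO without peptide and 100% = 100 nM NTR1 peptide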
VLA-4 inh – inhibition in human VLA-4 binding assay, primary screen, VLA-4 allosteric modulator project, MLPCN library, flow cytometry, VLA-4 expressing cells; Integrin alpha-4 (Homo sapiens), P13612; ligand binding flow cytometry; inhibition, % (about 7 µM as worked out from the volumes in the protocol); 0.2% of 330,000 active; in the data active = inhibition above about 50%
Pemphigus Ab inh – inhibitors of pemphigus antibody binding to DSG3, primary screen, biochemical, bead-based, flow cytometry, scFv-GFP | AID 588358, 2011 | binding (percent of control), % at 10 µM | DSG3-coupled beads, scFv-anti-DSG3-GFP binding; active compounds read low | 0.48% of 310,000 active;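 active = binding more than 3 SD below its plate's average and above zero; inconclusive = below that plate limit but binding exactly zero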;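 also: hits lower antibody fragment binding to DSG3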
AI-2 QS mod – Vibrio harveyi AI-2 quorum sensing modulators, primary screen, JMH597 strain, luminescence/OD600 ratio. Vibrio harveyi JMH597 AI-2 luminescence/OD600 ratio, 9 h; active compounds read low; strain lacks LuxN and CqsS sensors; 0 = neutral-control median. activity change, % at 7.5 µM. 0.4% of 300,000 active; in the data active = activity change below about -75%, passing the limit was not always enough; inconclusive = no clear call, values can overlap the other calls;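 also: luminescence divided by OD600 gain over 9 h not by final OD600 alone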
VLA-4 mod pick – retest of VLA-4 allosteric modulators, confirmation, cell-based, cherry-picked plates, U937, HUTS-21 LIBS antibody | shares compounds with VLA-4 inh | U937 cells, HUTS-21 LIBS mAb binding, flow cytometry; LDV ligand present at threefold Kd | inhibition, % at 6.7 µM | 2% of 1,300 active | AID 2813, 2010; in the data active = inhibition above about 40%;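 also: 0% = ligand without compound and 100% = no ligand background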
Numbers without * were called inactive; ? = inconclusive; · = not tested or not shown.

SMILES	NTR1 agonist	VLA-4 inh	Pemphigus Ab inh	AI-2 QS mod	VLA-4 mod pick
Cc1cc(=O)oc2c(C)c(OC(C)C(=O)NC(Cc3c[nH]c4ccc(O)cc34)C(=O)O)ccc12 (stereo unspecified)	11	0	98	21	·
O=C(Nc1ccc2oc(-c3ccccc3)nc2c1)c1ccc2c(c1)OCCO2	18	60*	99	10	2
COCCCN(C(=O)CCOc1ccc(C)cc1)c1c(N)n(Cc2ccccc2)c(=O)[nH]c1=O	-2	50*	105	-1	4
CCOC(=O)N1CCN(S(=O)(=O)c2cc(-c3nn4c(C)nnc4c4ccccc34)ccc2C)CC1	1	-3	106	15	-2
CCOc1ncccc1C(=O)Nc1cccc(-c2nnc3n2CCCCC3)c1	1	68*	120	28	0
CCCc1cc(C(=O)N2CCCC(C(=O)c3cc(C)c(OC)c(C)c3)C2)n(C)n1 (stereo unspecified)	0	106*	101	18	8
Cc1cc(OC(=O)c2cc(F)c(F)cc2Cl)nc(C)n1	0	63*	95	27	14
CN1CCN(c2nc(-c3ccccc3O)nc3ccccc23)CC1	-1	47	96	32	7
CCC1Nc2ccccc2-c2nnc(SC)nc2O1 (stereo unspecified)	1	-2	102	-8	·
COC(=O)C(Cc1cnc[nH]1)NC(=O)C1CCC(=O)N1 (stereo unspecified)	0	58*	100	15	3
CN1CCN(C(=O)C(=O)c2cn(CC(=O)N3CCOCC3)c3ccccc23)CC1	·	·	98	·	·
COc1ccc(CN(C)C[C@H]2OCc3cnnn3CCCC(=O)N([C@H](C)CO)C[C@@H]2C)cc1	·	·	102	·	·
COC(=O)c1sc(NC(=O)C2c3ccccc3Oc3ccccc32)c(C(=O)OC)c1C	1	0	104	13	-2
CCOC(=O)Cc1nnc(Nc2cccc(O)c2)c2ccccc12	0	89*	82	36	-15
CCc1nn2c(N3CCOCC3)cc(C)nc2c1-c1ccccc1	4	45	96	7	13
N#CC1=C(SCc2ccccc2)NC(=O)CC1c1ccc(O)cc1 (stereo unspecified)	2	9	102	4	·
COc1c(C(=O)Nc2c(C)n(C)n(-c3ccccc3)c2=O)ccc2ccccc12	0	-1	·	3	0
COc1cccc(CNS(=O)(=O)c2ccc3c(c2)C(C)(C)C(=O)N3C)c1	0	-13	99	13	-6
CCc1ccc(N2C(=O)c3cc(N4CCOCC4)c([N+](=O)[O-])cc3C2=O)cc1	-1	43	·	25	-12
Cc1ccc(NC(=O)COC(=O)c2c(-c3ccccc3)noc2C)c(C)c1	-2	7	104	·	·
CCn1ccnc1CN(C)Cc1cn(C)nc1-c1ccccc1F	0	43	93	10	-4
COC(=O)c1c(C)[nH]c(C(=O)C(C)OC(=O)C2CC2C)c1C (stereo unspecified)	2	-15	102	·	-7
CCOC(=O)C1(Cc2ccccc2Cl)CCN(C(=O)CCn2ccnc2C)CC1	0	53*	105	14	-6
C=CCCC(=O)N1C[C@H]2CON(C)[C@H]2C[C@H]1c1cccc(N2CCOCC2)c1	·	·	99	·	·
Cc1cc(C)cc(NC(=S)NC2CC3CCC(C2)N3Cc2ccco2)c1 (stereo unspecified)	1	13	123	15	·
SMILES	NTR1 agonist	VLA-4 inh	Pemphigus Ab inh	AI-2 QS mod	VLA-4 mod pick
CCCCN(CCCC)c1nn[nH]n1	·	·	113	·	·
CO/N=C/CC(=O)c1ccc([N+](=O)[O-])c(CS(=O)(=O)c2ccc(Cl)cc2)c1	-1	42	92	13	-18
COc1ccc(-c2sc3cc4c(cc3c2-c2ccc(OCCN3CCOCC3)cc2)OCO4)cc1	12	26	98	·	15
COc1ccc(/C=C(/NC(=O)c2ccc(Br)o2)C(=O)Nc2cccc(C(=O)O)c2)cc1	·	·	100	·	·
COC(=O)Cc1ccc(NC(=O)c2ccc(C)c(C)c2)cc1	0	60*	91	23	11
Nc1ccc(Sc2ccccc2Cl)nc1	-1	1	·	11	·
CCCCN1C(=O)C(=O)c2cc(Cl)ccc21	2	55*	99	·	51*
CCOc1ccc(NC(=O)CN(c2cc(C)cc(C)c2)S(=O)(=O)c2c(C)noc2C)cc1	-1	53*	108	28	7
Cn1c(/C=C/c2ccccc2)nc2ccccc2c1=O	2	14	90	4	·
O=S(=O)(Nc1ncccn1)c1ccc(Cl)cc1	-1	8	105	·	0
C[C@@H]1CN([C@H](C)CO)C(=O)c2c(c3ccccc3n2C)-c2ccccc2CO[C@@H]1CN(C)S(=O)(=O)c1cccs1	·	·	104	·	·
Cc1ccc(C)c(N(CC(=O)N2CCCCCC2)S(C)(=O)=O)c1	0	-1	99	12	·
O=C(CC1Sc2ccccc2NC1=O)NNc1cc(Cl)ccc1Cl (stereo unspecified)	·	·	87	·	·
Cn1c(Sc2nc3ccccc3n2C)nc2ccccc21	0	68*	·	24	6
COc1cc2c(c(OC)c1)C(c1cccc(OC)c1OC)CC(=O)N2 (stereo unspecified)	2	31	100	10	0
O=C(NCc1ccccc1)C1CCCN(C(=O)Nc2ccccc2)C1 (stereo unspecified)	1	75*	100	-37	0
O=S1(=O)CCN(C2CCCC2)CC1	·	·	107	·	·
COc1ccc(-c2c(C(F)(F)F)oc3c(CN4CCN(C)CC4)c(O)ccc3c2=O)cc1	0	92*	109	8	2
O=C(Nc1cccnc1Cl)C1=NN(c2ccccc2)C(=O)CC1	3	-8	·	28	·
CC1CN(S(=O)(=O)c2ccc(CN3C(=O)c4cccnc4C3=O)cc2)c2ccccc2O1 (stereo unspecified)	0	-1	·	1	·
COc1ccc(OC)c(C(=O)CSc2nnc(C3CC3)n2C2CC2)c1	·	·	97	·	·

Source: PubChem
